Assay outcomes from PubChem BioAssay.
SENP7 inh – SENP7 protease inhibitors, primary screen, biochemical, luminescence, uHTS; Sentrin-specific protease 7 (Homo sapiens), Q9BQF6; AID 434973, 2010; recombinant SENP7, Z-RLRGG-aminoluciferin luminescence, 40 min; 330,000 compounds, 1.5% hits; inhibition, % at 5 µM;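 active means inhibition above about 50% at the single test dose, limit read from the data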;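 further: plate controls were DMSO with enzyme for no effect and no enzyme buffer wells for full effect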
Target sequence (Q9BQF6 706-1050 limits assumed): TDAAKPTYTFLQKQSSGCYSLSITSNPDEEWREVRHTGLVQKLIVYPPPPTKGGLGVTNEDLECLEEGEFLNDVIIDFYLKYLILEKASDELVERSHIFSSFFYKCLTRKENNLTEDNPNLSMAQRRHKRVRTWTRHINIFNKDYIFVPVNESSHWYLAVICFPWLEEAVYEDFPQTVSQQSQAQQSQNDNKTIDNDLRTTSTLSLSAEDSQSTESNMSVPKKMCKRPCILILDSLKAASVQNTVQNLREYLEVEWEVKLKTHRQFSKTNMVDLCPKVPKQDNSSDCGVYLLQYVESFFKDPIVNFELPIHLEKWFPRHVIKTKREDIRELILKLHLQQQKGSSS
SENP8 block-1 – SENP8 protease inhibitors, primary screen, biochemical, luminescence. Sentrin-specific protease 8 (Homo sapiens), Q96LD8. purified SENP8, Z-RLRGG-aminoluciferin cleavage. inhibition, % at 10 µM. 330,000 compounds, 1.2% hits; in the data active means inhibition above about 50%
Target sequence (Q96LD8 whole entry, looked up): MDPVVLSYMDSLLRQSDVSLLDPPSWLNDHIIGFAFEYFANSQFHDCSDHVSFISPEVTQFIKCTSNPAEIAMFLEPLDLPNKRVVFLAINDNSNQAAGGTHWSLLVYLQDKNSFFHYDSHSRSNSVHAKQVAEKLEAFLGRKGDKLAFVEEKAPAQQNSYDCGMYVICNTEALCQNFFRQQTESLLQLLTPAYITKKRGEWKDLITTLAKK
SENP8 block-2 – human SENP8 protease inhibitors, primary screen, biochemical, fluorescence, Nedd8 protein substrate, uHTS; Sentrin-specific protease 8 (Homo sapiens), Q96LD8; recombinant SENP8; inhibition, % at 20 µM; 360,000 compounds, 0.64% hits; AID 602440, 2012; in the data active means inhibition mostly above about 40%, no sharp cut-off; inactive means mostly below about 27%
SENP6 block – SENP6 protease inhibitors, primary screen, biochemical, luminescence, uHTS. inhibition, % at 10 µM. AID 2599, 2010. Recombinant SENP6 catalytic domain, aminoluciferin luminescence. 330,000 compounds, 1.8% hits;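 active means inhibition above about 50% at the single tested dose, limit read from the data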;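 further: plate controls were DMSO wells with enzyme for no effect and DMSO wells lacking enzyme for full effect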
HSP90 refold inh – HSP90 inhibitors, primary screen, cell lysate, luminescence | inhibition, % at 5.6 µM | Heat shock protein HSP 90 (rabbit reticulocyte lysate; luciferase refolding) | 290,000 compounds, 0.91% hits | Rabbit reticulocyte lysate, luciferase refolding luminescence, 3 h;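 active means inhibition above the screen-wide mean plus 3 SD, computed separately per campaign, cut at about 16% in these data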;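 further: 0% = DMSO wells and 100% = 60 µM geldanamycin wells; inhibitors lower the luminescence because luciferase stays unfolded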
HSP90 confirm – HSP90 inhibitors, confirmation, cell lysate, luminescence; shares compounds with HSP90 refold inh; 2,300 compounds, 64% hits; rabbit reticulocyte lysate, luciferase refolding luminescence, 3 h; inhibition, % at 5.9 µM; in the data active means inhibition above about 18%;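 further: 0% = vehicle wells and 100% = reference inhibitor wells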
FLuc counter – firefly luciferase inhibitors, HSP90 counter-screen, confirmation, artefact control for HSP90 inhibitor project, biochemical, luminescence, triplicate | purified native firefly luciferase | inhibition, % at 5.9 µM | 2,300 compounds, 48% hits | AID 1847, 2009 | shares compounds with HSP90 refold inh;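 active means inhibition above the mean inhibition of all tested sample wells plus 3 SD, cut at about 10% in these data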;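 further: 0% = DMSO with luciferase and 100% = wells lacking luciferase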
Numbers without * were called inactive. Rows were chosen to be rich in hits. Some 2.7% of all compounds tested hit in one or more screens of this group.

How did COc1ccc(OC)c(NC(=O)c2[nH]c(C)c(C(C)=O)c2C)c1 do in these assays?
SENP7 inh: 2.0; SENP8 block-1: -1.9; SENP8 block-2: -16.3; SENP6 block: 5.7; HSP90 refold inh: 27.0*; HSP90 confirm: -1.6; FLuc counter: -4.4

Results for CCCN1C=CC(=C/C=C(\C#N)C(=O)OCC)C=C1 ?
SENP7 inh: -20.0; SENP8 block-1: -13.4; SENP6 block: -13.7; HSP90 refold inh: -2.8

Results for CC(=O)C1=C(C)NC2=C(C(=O)c3ccccc32)C1c1ccccc1 (stereo not drawn) ?
SENP7 inh: -0.9; SENP8 block-1: -5.2; SENP8 block-2: 9.0; SENP6 block: -18.3; HSP90 refold inh: 0.2

What do the screens show for `O=C(C(c1ccccc1)c1ccccc1)N1CCOCC1`?
SENP7 inh: -8.0; SENP8 block-1: -2.3; SENP8 block-2: 20.8; SENP6 block: -18.4; HSP90 refold inh: 47.4*; HSP90 confirm: -4.0; FLuc counter: -7.3

What do the screens show for `Cc1cc(N/N=C/c2ccccc2Br)nc2ccccc12`?
SENP7 inh: -8.7; SENP8 block-1: -17.2; SENP8 block-2: -97.7; SENP6 block: -1.1; HSP90 refold inh: 4.3

How did Clc1cccc(-c2ccc(CNCCCN3CCOCC3)o2)c1 do in these assays?
SENP7 inh: -9.0; SENP8 block-1: -7.7; SENP8 block-2: 9.5; SENP6 block: 8.1; HSP90 refold inh: 27.3*; HSP90 confirm: 1.1; FLuc counter: -4.3

How did COc1ccc(OC)c(S(=O)(=O)NCc2ccc(N3CCN(C)CC3)cc2)c1 do in these assays?
SENP7 inh: -1.3; SENP8 block-1: 10.3; SENP8 block-2: -1.9; SENP6 block: -1.2; HSP90 refold inh: -1.4

What do the screens show for `Cn1cccc1/C=N/N1CCN(c2ccccc2)CC1`?
SENP7 inh: 1.4; SENP8 block-1: 5.0; SENP8 block-2: 14.3; SENP6 block: 1.7; HSP90 refold inh: 21.3*; HSP90 confirm: 6.3; FLuc counter: -8.8

What do the screens show for `C=CCn1c(C)cc(C(=O)CSc2nc3ccccc3[nH]2)c1C`?
SENP7 inh: 29.5; SENP8 block-1: 13.6; SENP8 block-2: 3.0; SENP6 block: 42.8; HSP90 refold inh: 31.7*; HSP90 confirm: 61.9*; FLuc counter: 63.3*

What do the screens show for `CCOC(=O)/C=C1\SCC(=O)N1CC(=O)NC(c1ccccc1)c1ccccc1`?
SENP7 inh: 6.1; SENP8 block-1: -0.8; SENP8 block-2: 6.4; SENP6 block: 4.9; HSP90 refold inh: 3.2

Results for COc1ccc(C(=O)Nn2c(SCC(=O)c3ccccc3)nc3ccccc3c2=O)cc1 ?
SENP7 inh: 5.8; SENP8 block-1: 5.9; SENP8 block-2: 17.4; SENP6 block: 10.2; HSP90 refold inh: 48.1*; HSP90 confirm: 53.4*; FLuc counter: 48.4*

What do the screens show for `Fc1cccc(F)c1/C=N/Nc1ccccn1`?
SENP7 inh: 26.1; SENP8 block-1: 22.6; SENP8 block-2: 13.3; SENP6 block: 36.1; HSP90 refold inh: -1.2

What do the screens show for `Cc1c(NC(=S)NC(=O)c2sc3ccccc3c2Cl)cccc1C(=O)O`?
SENP7 inh: 5.3; SENP8 block-1: 30.3; SENP8 block-2: 6.0; SENP6 block: 25.8; HSP90 refold inh: 43.1*; HSP90 confirm: 63.3*; FLuc counter: 11.0*

What do the screens show for `O=C(Oc1ccc(C(=S)N2CCCCC2)cc1)c1ccccc1F`?
SENP7 inh: -10.4; SENP8 block-1: -14.5; SENP8 block-2: 28.2; SENP6 block: -7.9; HSP90 refold inh: 2.1

What do the screens show for `CC1CCC/C(=C\Nc2ccc(C(=O)O)cc2)C1=O` (stereo not drawn)?
SENP7 inh: 17.8; SENP8 block-1: 39.4; SENP8 block-2: 10.7; SENP6 block: 40.6; HSP90 refold inh: 36.6*; HSP90 confirm: 60.8*; FLuc counter: 21.5*

Results for COc1cc2cc(C(=O)N3CCOCC3)cc(-c3ccc(C)cc3)c2cc1OC ?
SENP7 inh: 7.4; SENP8 block-1: 1.7; SENP8 block-2: 1.3; SENP6 block: -17.7; HSP90 refold inh: 50.1*; HSP90 confirm: 5.0; FLuc counter: 1.3

Results for CCOCCCNS(=O)(=O)c1ccccc1 ?
SENP7 inh: -1.4; SENP8 block-1: -10.0; SENP8 block-2: 13.4; SENP6 block: -11.6; HSP90 refold inh: 2.5

How did COc1ccccc1/C=C/c1nc2ccccc2c(=O)o1 do in these assays?
SENP8 block-2: -165.0; HSP90 refold inh: 7.6

Results for CC(=O)c1c(C)[nH]c(C(=O)Nc2ccc(C)cn2)c1C ?
SENP7 inh: 20.1; SENP8 block-1: -7.3; SENP8 block-2: 4.0; SENP6 block: 28.6; HSP90 refold inh: 27.2*; HSP90 confirm: 78.9*; FLuc counter: 69.6*

How did COc1ccccc1NC(=O)CSc1nc2ccccc2cc1Cc1ccccc1 do in these assays?
SENP7 inh: 11.0; SENP8 block-1: -10.4; SENP8 block-2: 12.8; SENP6 block: -20.9; HSP90 refold inh: 30.5*; HSP90 confirm: 23.9*; FLuc counter: -11.6

What do the screens show for `COc1ccc(C(=O)Cn2c(C)nc([N+](=O)[O-])c2Br)cc1`?
SENP7 inh: 5.8; SENP8 block-1: -0.1; SENP8 block-2: 6.2; SENP6 block: -12.4; HSP90 refold inh: 22.4*; HSP90 confirm: 1.3; FLuc counter: -7.0

What do the screens show for `COc1ccc(/C=C2/C(=O)N(c3cccc(F)c3)N=C2C)c(OC)c1`?
SENP7 inh: 48.9; SENP8 block-1: -2.3; SENP8 block-2: 41.0*; SENP6 block: 20.1; HSP90 refold inh: 3.6

What do the screens show for `CCSc1cc(C)nc2c(-c3ccccc3)cnn12`?
SENP7 inh: 43.2; SENP8 block-1: 10.0; SENP8 block-2: -8.9; SENP6 block: 21.4; HSP90 refold inh: 4.5

How did CCOc1cc2c(cc1/C=C/c1noc(C)c1[N+](=O)[O-])OC(C)C2 (stereo not drawn) do in these assays?
SENP7 inh: -1.7; SENP8 block-1: 2.2; SENP8 block-2: -3.8; SENP6 block: -2.1; HSP90 refold inh: 4.5

How did O=C1OCCC1N1C(=O)c2ccccc2S1(=O)=O (stereo not drawn) do in these assays?
SENP7 inh: 3.9; SENP8 block-1: 5.0; SENP8 block-2: 19.4; SENP6 block: -4.8; HSP90 refold inh: -1.9

Results for CC1(C)CN(c2ccc(N3CC(C)(C)C3=O)cc2)C1=O ?
SENP7 inh: -2.5; SENP8 block-1: 5.6; SENP8 block-2: 18.3; SENP6 block: -10.1; HSP90 refold inh: -2.2
